Source: PubChem BioAssay
Shown are actives, neighbours in structure and some others; about 22% of the full set was active somewhere.
Cycloheximide cs: counter-screen hit for Shiga toxin inhibitors, cycloheximide; cell reporter, cycloheximide protein synthesis inhibition counterscreen; 300,000 tested, 12% active; AID 2314; max response, %; in the data active = max response mostly above about 13%, no sharp cut-off; inactive = mostly below about 14%; note: read at 38.3 µM for the half of the compounds with a filed dose
Shiga inhibitor: blocks Shiga toxin action in Vero cells; inhibition, % at 38.7 µM; 290,000 tested, 9.2% active; AID 2315; Vero cells, Shiga toxin protein synthesis inhibition reporter; in the data active = inhibition mostly above about 28%, no sharp cut-off; inactive = mostly below about 43%
LmPK inh: inhibitors of Leishmania mexicana pyruvate kinase; Potency, µM (highest dose often 57.5 µM), usual class: inhibitors; Q27686; 290,000 tested, 0.37% active; purified LmPK, Kinase-Glo ATP luminescence, 1 h
Target sequence (Q27686 whole entry, looked up): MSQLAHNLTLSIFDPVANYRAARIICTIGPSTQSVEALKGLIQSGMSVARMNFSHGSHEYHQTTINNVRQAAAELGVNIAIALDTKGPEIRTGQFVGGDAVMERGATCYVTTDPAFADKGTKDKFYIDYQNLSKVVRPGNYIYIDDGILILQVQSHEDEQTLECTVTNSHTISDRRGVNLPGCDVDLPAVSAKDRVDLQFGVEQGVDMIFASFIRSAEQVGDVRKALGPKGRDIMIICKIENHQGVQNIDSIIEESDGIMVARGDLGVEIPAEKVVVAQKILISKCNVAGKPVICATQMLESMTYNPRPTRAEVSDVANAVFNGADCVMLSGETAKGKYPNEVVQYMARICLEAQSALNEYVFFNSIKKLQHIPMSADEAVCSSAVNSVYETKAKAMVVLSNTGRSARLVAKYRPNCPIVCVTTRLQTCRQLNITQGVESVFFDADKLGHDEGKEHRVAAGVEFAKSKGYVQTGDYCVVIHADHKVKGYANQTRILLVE
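Purified LmPK (0.1 nM) with 0.5 mM PEP and 0.1 mM ADP in imidazole buffer pH 7.2 with MgCl2/KCl, 1 h at room temperature. ATP formed was read by luciferase luminescence and normalized to no-enzyme and uninhibited controls.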
Pf growth 96h: P. falciparum growth inhibition at 96 hours. P. falciparum luciferase reporter growth, 96 h. Potency, µM (series often up to 28.7 µM), most hits filed as inhibitors. 320,000 tested, 6.9% active. AID 504834
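Infected RBCs, 2% Hct / 0.05% parasitemia final; luciferase-reporter P. falciparum; cpd 96 h, 37 C, 5% CO2; luciferase detection reagent; luminescence.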
Pf growth 48h: inhibits P. falciparum growth in the first generation, 48 h | P. falciparum luciferase growth in erythrocytes, 48 h | Potency, µM (top dose mostly 28.7 µM), hits mostly inhibitors | 310,000 tested, 5.9% active
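Growth was read as firefly luciferase luminescence after a 48 h, 37 C, 5% CO2 exposure of compounds to reporter-bearing P. falciparum cultures (0.1% parasitemia, 2% hematocrit final) in Albumax-supplemented RPMI 1640.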
Of the large screens only hits and unclear results are named; the others gave an inactive call; ! = a repeat was not active. Unless noted, calls come from the whole dose curve; as a rule, active = well fitted inhibition curve with a large enough effect; inconclusive = small, poorly fitted or top-dose-only effect, or another doubt; inactive = no such curve, though single readings can be large or run the other way.

Cc1cccc(OC(C)C(=O)Nc2nccs2)c1 (configuration not stated)	none
COc1ccc(NC(=O)CSc2ccc3c(c2)OCCO3)cc1OC	none
CCCn1c(-c2ccc(C(=O)OC)cc2)nc2c1c(=O)[nH]c(=O)n2Cc1ccccc1	none
Cc1cc(NC(=O)c2ccc3c(c2)C(=O)N(CC(C)C)C3=O)no1	none
Cc1c(OC(C)C(=O)NCc2ccccn2)ccc2c3c(c(=O)oc12)CCC3 (configuration not stated)	Pf growth 96h inconclusive, Pf growth 48h inconclusive
CC1C(=O)N(Cc2ccc(F)cc2)c2ccccc2N1C(=O)c1c(F)cccc1F (configuration not stated)	Pf growth 96h 11.7µM, Pf growth 48h inconclusive
Cc1ccc(NC(=O)c2ccccc2)cc1OC(=O)c1ccccc1	Cycloheximide cs 13
CCOC(=O)N1CCC(N2C(=O)c3ccc(C(=O)NCc4ccc(F)cc4)cc3C2=O)CC1	none
CCCOC(=O)Nc1nc(-c2ccc(C)cc2)c(C)s1	Cycloheximide cs 27, Shiga inhibitor 65
FC(F)(F)c1cc(-c2ccccc2)nc(N2CCOCC2)n1	none
O=C(N/N=C/c1cc2c(c([N+](=O)[O-])c1)OCO2)c1ccncc1	Pf growth 96h 2.3µM (no result: Shiga inhibitor)
CCCOc1ccc2oc(=O)c3c(c2c1)CCCN3C(=O)CN(C)Cc1ccccc1	Pf growth 96h inconclusive, Pf growth 48h inconclusive
CCC(=O)Nc1ccc(S(=O)(=O)NCc2ccco2)cc1	Pf growth 96h inconclusive (no result: Pf growth 48h)
CC(=O)NC(CC(=O)NCCc1ccccc1)c1ccccc1 (configuration not stated)	none
CCOc1ccc(NC(=O)NCc2ccco2)cc1	Cycloheximide cs 12
CC1CCN(S(=O)(=O)c2ccc(C(=O)Nc3sccc3C(N)=O)cc2)CC1	Pf growth 96h 8.3µM, Pf growth 48h inconclusive
Cc1ccc(SCc2nc3ncccn3c2Br)cc1	Cycloheximide cs 28
Cc1cc(NC(=O)c2ccc3c(c2)C(=O)N(C(C)(C)C)C3=O)no1	Cycloheximide cs 21, Pf growth 96h inconclusive
COc1ccccc1N1CCN(/N=C\c2sccc2C)CC1	Shiga inhibitor 99, Pf growth 96h inconclusive
NC(=O)Cc1ncc(C(F)(F)F)cc1Cl	none
O=C(NCc1ccccc1F)Nc1ccc([N+](=O)[O-])cc1	Shiga inhibitor 35, Pf growth 96h 13µM
CSc1nnc2c3c4c(sc3c(=O)n(-c3ccccc3)n12)CC(C)(C)OC4	Pf growth 48h 0.74µM (no result: Pf growth 96h)
Cc1ccc(-c2nc3c(c(=O)[nH]c(=O)n3Cc3ccccc3)n2Cc2ccccc2)o1	Pf growth 96h inconclusive, Pf growth 48h 5.9µM
Cc1ccccc1C(=O)Nc1cccc(C(=O)N/N=C/c2cc(Cl)cc([N+](=O)[O-])c2O)c1	none
CC(C)(C)NS(=O)(=O)c1ccc(CCC(=O)Nc2ccc3c(c2)OCCO3)cc1	Pf growth 48h inconclusive
CCCOC(=O)c1ccc(NC(=O)c2ccccc2[N+](=O)[O-])cc1	Cycloheximide cs 38, Shiga inhibitor 91, Pf growth 96h inconclusive
COCCCNC(=O)c1c(NC(=O)c2ccco2)n(Cc2ccccc2)c2nc3ccccc3nc12	Pf growth 48h inconclusive (no result: Pf growth 96h)
O=C(NNC(=O)c1ccccc1[N+](=O)[O-])c1cccs1	none
OCCCNc1ncnc2c1[nH]c1ccccc12	none
COc1cc(Cc2cnc(N)nc2N)cc(OC)c1OC	Pf growth 96h 2.1µM!, Pf growth 48h 1.5µM
COc1ccc(NC(=O)CN(C)CC(=O)NC(=O)NC2CCCCC2)cc1	none (no result: Cycloheximide cs, Shiga inhibitor, LmPK inh)
CCN(CC)S(=O)(=O)c1cccc(C(=O)Oc2cccnc2)c1	none (no result: Pf growth 96h)
CC1=C(C(=O)Nc2ccccc2C)C(c2ccc[nH]2)n2ncnc2N1 (configuration not stated)	none (no result: LmPK inh, Pf growth 96h, Pf growth 48h)
O=C(CCCc1nc2ccccc2s1)NCc1ccccc1F	Cycloheximide cs 13
CCOc1ccc(NC(=O)Nc2cc(C(C)C)ccc2C)cc1	none
COc1ccc(-n2c(COc3ccc4ccccc4c3)nnc2SCC(=O)NCc2ccco2)cc1	Pf growth 48h 10µM (no result: Pf growth 96h)
Cc1cc(-c2ccc(C)c(S(=O)(=O)N3CCN(c4ccc(F)cc4)CC3)c2)on1	Pf growth 96h inconclusive, Pf growth 48h inconclusive
COc1ccc(Cl)cc1NC(=O)CN(C)CC(=O)Nc1ccc(C)cc1Br	Pf growth 96h inconclusive
Cc1cccc(OCCCn2ccnc2)c1	Pf growth 48h 9.3µM
Cc1ccc(C(=O)NCC2CCCN2S(=O)(=O)c2ccc(C)cc2)cc1 (configuration not stated)	Pf growth 96h 10µM, Pf growth 48h inconclusive (no result: Cycloheximide cs, Shiga inhibitor, LmPK inh)
Cc1cc([N+](=O)[O-])cc2c1NC(=O)C2(O)N1CCCCCC1 (configuration not stated)	Pf growth 96h 10.4µM
Cc1onc(-c2c(F)cccc2Cl)c1C(=O)Nc1nc2ccccc2[nH]1	Cycloheximide cs 59, Shiga inhibitor 60 (no result: Pf growth 48h)
O=C(O)c1ccc(/C=N/Nc2nc3ccccc3[nH]2)cc1	Cycloheximide cs 16
O=C(NCC1CCCN1S(=O)(=O)c1cccs1)c1ccc(F)c(F)c1 (configuration not stated)	none (no result: Cycloheximide cs, Shiga inhibitor, LmPK inh)
CCN1C(=O)/C(=C2/Sc3ccc(OC)cc3N2C)SC1=Nc1ccc(OC)cc1	Pf growth 96h 9.3µM
COc1ccc(/C=C2\CCCC(C(=O)C(F)(F)F)=C2O)cc1	none (no result: Pf growth 96h)
CSc1cccc(NC(=O)c2nnn(CC(=O)Nc3cc(C)cc(C)c3)c2N)c1	none
COc1ccc(S(=O)(=O)N2CCCC(C(=O)NCCC(C)C)C2)cc1 (configuration not stated)	Pf growth 48h inconclusive
COc1ccc(OC)c(-n2c(SCC(=O)NCc3ccco3)nnc2-c2c[nH]c3ccccc23)c1	Pf growth 96h 2.6µM (no result: Pf growth 48h)
Cc1ccc(-c2cn3c(=O)cc(C)[nH]c3n2)cc1	Cycloheximide cs 26
C/C(=N\Nc1nc(Cl)c(Cl)cc1Cl)c1ccc(S(=O)(=O)NCc2ccco2)cc1	Cycloheximide cs 69, Shiga inhibitor 122
Cc1ccc(N2CCN(/N=C/C(Cl)=C/c3ccccc3)CC2)cc1	none
CCOP(=O)(OCC)C(=Cc1cc(C(C)(C)C)c(O)c(C(C)(C)C)c1)P(=O)(OCC)OCC	none (no result: LmPK inh, Pf growth 96h, Pf growth 48h)
Cc1nnc(NC(=O)c2ccc(S(=O)(=O)N3CCc4ccccc4C3)cc2)o1	none
O=C(CCn1c(=O)sc2ccccc21)NC1CCCCC1	none
CSc1ccc(CN(C)CC(=O)Nc2cccc(Br)c2)cc1	Pf growth 96h inconclusive
Cc1ccccc1Cn1nc(C)c(NC(=O)c2cc3nc(-c4ccco4)cc(C(F)(F)F)n3n2)c1C	Pf growth 48h 13µM (no result: Pf growth 96h)
